Compound activity from PubChem BioAssay.
Most compounds without a hit are left out; they make up all but 6% or so of the library.
D3 antag – D3 dopamine receptor (human) antagonism. P35462. D3R cells, DiscoveRx beta-arrestin luminescence, antagonist mode; active compounds read low. max response, negative = inhibition, %. hit rate 2.5% among 360,000; in the data active = max response below about -50%; inconclusive = no clear call, values can overlap the other calls; note: % is set by controls: 0 for no effect and ±100 for the full control effect
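Cells plated overnight at 1500 cells/well, then exposed to library compounds with dopamine controls for 90 minutes at 37 degrees C. DiscoveRx reagent added for 30–60 minutes at room temperature; luminescence read, quantitative HTS format.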
D1 ag – human D1 receptor agonism | P21728 | hit rate 1% among 360,000 | AID 504660 | HEK293 T-REx D1 cells, calcium flux, agonist mode | activation, % at 2 µM; in the data active = activation above about 30%; note: 0% is about no effect
Target sequence (P21728 whole entry, looked up): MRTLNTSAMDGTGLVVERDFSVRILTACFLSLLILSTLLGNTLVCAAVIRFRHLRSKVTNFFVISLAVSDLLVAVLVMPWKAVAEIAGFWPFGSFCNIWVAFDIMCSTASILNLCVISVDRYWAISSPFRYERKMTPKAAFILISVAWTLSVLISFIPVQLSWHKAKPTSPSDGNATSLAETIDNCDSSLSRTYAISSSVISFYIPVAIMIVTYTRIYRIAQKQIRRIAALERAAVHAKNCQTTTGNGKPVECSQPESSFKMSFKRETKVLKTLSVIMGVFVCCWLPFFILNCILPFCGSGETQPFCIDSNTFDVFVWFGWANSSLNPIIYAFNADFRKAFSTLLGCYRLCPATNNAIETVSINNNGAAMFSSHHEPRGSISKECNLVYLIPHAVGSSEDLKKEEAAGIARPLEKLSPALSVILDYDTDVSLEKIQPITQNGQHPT
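Agonism was scored from calcium flux recorded over 180 s (1 read/s) after pintool compound addition, following a 10-cycle baseline. Cells were inducible force-coupled HEK293 TREx D1, plated overnight at 30 C and loaded with no-wash calcium dye.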
D3 ag – activates the human D3 dopamine receptor; max activation, %; P35462; D3R DiscoveRx beta-arrestin cells, luminescence, 90 min; hit rate 0.58% among 410,000; in the data active = max activation above about 30%; note: 0% is about no effect
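Agonist mode: compounds and dopamine controls were applied to plated cells for 90 min at 37 degrees C after an overnight attachment at 1500 cells/well. Luminescent read-out followed 30 - 60 minutes at room temperature with DiscoveRx detection reagent.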
D1 potentiator – human D1 dopamine receptor positive modulation; AID 504651; P21728; hit rate 0.036% among 360,000; HEK293 TREx D1 cells, calcium flux, dopamine EC20 potentiation; potentiation, % at 10 µM; in the data active = potentiation above about 30%; note: 0% is about no effect
D1 antag – blocks dopamine activation of the human D1 receptor | hit rate 3.2% among 360,000 | HEK293 TREx D1 cells, calcium flux, dopamine EC80; active compounds read low | P21728 | activity change, negative = inhibition, % at 10 µM; in the data active = activity change below about -30%; note: % is set by controls: 0 for no effect and ±100 for the full control effect
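Kinetic fluorescence of a calcium dye serves as the read-out. D1-expressing Hek293 Trex cells, induced overnight at 30 C, are exposed to compound for 180 s before an EC80 dopamine addition, then read 180 s further.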
BCR signal inh – inhibitors of chronic active B-cell receptor signaling | ABC-DLBCL IkBa-CBG/CBR reporter, luminescence ratio, 4 h | Potency, µM (titrated, usually from 46.1 µM), inactives show top-dose activity change, negative = inhibition, actives largely listed as inhibitors | hit rate 0.05% among 340,000 | AID 493014; active = well fitted inhibition curve with a large enough effect in the signal ratio, with a control signal flat, not every such curve was filed as active; inconclusive = small, poorly fitted or top-dose-only effect, or effect the other way, or a change in a side signal; the % refers to the signal ratio;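 note: potency is the fitted concentration of half-maximal effect; plate controls were basal doxycycline-induced cells for no effect and cells given 10 µM MG132 for full effect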
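Concentration-response series (up to 46 uM) were applied to TMD8 dual-reporter cells for 4 h at 37C with doxycycline. Green/red ratio, after filter-overlap correction, defined %Activity; red signal alone was normalised to basal cells and zero luminescence.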
* hit, by the source's call; ? = inconclusive; . = no result given.

SMILES	D3 antag	D1 ag	D3 ag	D1 potentiator	D1 antag	BCR signal inh
CCCNc1c(NS(=O)(=O)c2ccc(Cl)s2)c(=O)oc2ccccc12	-5	2	3	-7	-3	?
CCC(c1nnnn1C(C)(C)C)N1CCN(c2cc(Cl)ccc2C)CC1 (stereo unspecified)	-56*	3	-13	4	26	1%
O=S1(=O)CCC(n2nccc2-c2ccccc2)C1 (stereo unspecified)	3	2	8	4	14	?
CC(C)(C)NC(=O)Cn1nnc(-c2ccc(OCc3c(F)cccc3Cl)cc2)n1	12	9	19	-6	-32*	-1%
Cc1nc(Cl)sc1C(=O)Nc1ccc(F)cc1	7	.	-3	.	.	.
COc1cc(-c2noc(C)c2-c2ccc(N(C)C)nc2)cc(OC)c1OC	-13	89*	-5	0	-59*	?
COC(=O)/C=C1\S/C(=N/NC(=O)c2ccccc2)NC1=O	-65*	-2	-2	-4	26	?
Cc1cc(C)cc(NC(=O)CSc2nccn2C2CCCC2)c1	.	6	6	-3	-18	-9%
Cc1cnc(C(=O)Nc2ccc(F)cc2)cn1	10	3	-1	-3	-1	?
O=C(CSc1ccccc1)NCc1ccc2c(c1)CCN2C(=O)c1ccc(F)cc1	.	5	3	1	0	8%
COc1ccc(CNC(=O)Cn2ncn3nc(-c4cccs4)cc3c2=O)cc1	.	-2	6	4	-18	.
C=CCn1c(SCC(=O)/C(C#N)=C(\C)N)nnc1C1CCCCC1	2	2	-5	-8	-75*	0%
COc1ccc(OCC(CO)N2CCN(c3ccccc3)CC2)cc1 (stereo unspecified)	?	.	37*	.	.	.
CC(=O)N1CCOCC1c1cc(C(=O)Nc2ccccc2)no1 (stereo unspecified)	-2	.	6	.	.	.
Cc1cccc(C)c1-n1nnnc1C(c1ccccc1)N1CCN(C/C=C/c2ccccc2)CC1 (stereo unspecified)	-133*	.	-26	.	.	.
CC(=O)c1ccc(OCc2cc(C(=O)N3CCCCC3c3cccnc3)no2)cc1 (stereo unspecified)	-4	20	2	-6	-33*	7%
COCc1cc(C)nc(N2CCN(Cc3ccccc3)CC2)c1C#N	-90*	8	-24	4	-2	20%
CCOc1ccc(-n2c(=O)c3c4c(sc3n(CC(=O)Nc3cccc(C(F)(F)F)c3)c2=O)CCCCC4)cc1	.	7	4	4	0	.
COc1ccc(NS(=O)(=O)c2cccc(-c3nnc(-c4ccccc4)o3)c2)cc1	49	0	12	-3	-32*	?
COc1ccc(N2CCN(C(=O)c3[nH]c4ccc(OC)cc4c3C)CC2)cc1	3	1	6	-7	5	0%
Cc1ccc(NC(=O)C(C)N=C2NS(=O)(=O)c3ccccc32)cc1F (stereo unspecified)	-56*	5	-27	-10	-12	?
Cc1oc(C(C)(C)C)cc1C(=O)NC1CCN(Cc2ccccc2)CC1	-80*	25	-41	-10	9	-18%
Cn1c(=O)oc2cc(S(=O)(=O)N3CCC(C(=O)N4CCN(c5cccc(Cl)c5)CC4)CC3)ccc21	.	19	9	-4	-31*	.
Cn1c(=O)c(C(=O)NNC(=O)c2ccccc2F)c(O)c2ccccc21	7	5	3	2	-12	?
CCCCOC(=O)c1ccc(NC(=O)c2cc3c(=O)n4cccc(C)c4nc3s2)cc1	.	2	8	0	7	.
SMILES	D3 antag	D1 ag	D3 ag	D1 potentiator	D1 antag	BCR signal inh
COc1cccc(OC)c1C(=O)NCCc1ccccc1	-1	.	1	.	.	.
Brc1ccc2nc(C3CCCCC3)c(Cc3ccccc3)n2c1	4	.	4	.	.	.
c1ccc(C2=Nn3c(nnc3-c3cc(-c4ccccc4)n[nH]3)SC2)cc1	19	4	-1	0	18	12µM*
CCOC(=O)/C(=C/C1=CC(=C/N(C)C)/C(=O)O1)C(C)=O	-7	25	30*	2	1	-5%
COc1ccc(/C=N/Nc2nnc(-c3ncc[nH]3)c3ccccc23)cc1	18	1	-5	-3	-7	?
CC(NC(=O)Cn1c(-c2cccs2)cc2cc(F)ccc21)c1ccccc1 (stereo unspecified)	.	0	7	-3	-15	.
CCOC(=O)c1ccc(NC(=O)Cc2noc3ccc(C)cc23)cc1	.	0	1	-3	5	.
O=C(C#Cc1ccccc1)c1ccccc1	-65*	.	-9	.	.	.
Cc1cc(C)c2c(c1)-c1c(ssc1=S)C(C)(C)N2C(=O)CSc1nncn1C	-22	39*	-3	4	14	-9%
Cc1ccc(S(=O)(=O)/N=C2/C=C(Sc3ncn[nH]3)C(=O)c3ccccc32)c(C)c1	.	0	.	2	17	?
CSc1nn(Cc2cccc(Cl)c2)c(N(C(C)=O)C(C)=O)c1S(=O)(=O)c1ccccc1	.	1	0	-1	-61*	.
COc1cc(OC)cc(C(=O)N2CCC(N3CCN(c4ccccc4)CC3)CC2)c1	-63*	0	8	-3	11	1%
Cc1ccc(C(=O)c2sc(Nc3ccc(F)cc3)nc2N)c(C)c1	.	14	-21	2	29	.
CCCCOc1ccc(C(=O)N(Cc2nc(-c3ccc(Cl)cc3)no2)C(C)C)cc1	.	29	13	4	-6	.
Cc1ccc(C)c(NS(=O)(=O)c2ccc(OCC(=O)NCC3CCCO3)cc2)c1 (stereo unspecified)	-6	1	-9	-1	-6	-1%
S=C(NCc1ccccc1)NCc1cccc(Cl)c1	1	1	0	-3	-17	-2%
O=[N+]([O-])c1cc(Cl)ccc1N1CCCCC1	0	-1	-8	-5	-5	0%
CCSc1nnc([C@H](Cc2ccccc2)NC(=O)OC(C)(C)C)o1	4	1	-1	-1	.	14%
Cc1nc2ccccc2nc1OCC(=O)NCc1ccc2c(c1)OCO2	-65*	3	1	-1	6	1%
COc1ccc(C)cc1Nc1nc(N)c2ccccc2n1	-11	2	-12	-17	-36*	1%
O=C(Nc1nc2c(s1)CCCC2)c1cc(-c2ccncc2)nc2ccccc12	?	1	-28	-4	0	-14%
CCOc1ccc(N2CC(C(=O)NCC(=O)Nc3ccc(F)c(F)c3F)CC2=O)cc1 (stereo unspecified)	-6	1	-5	-2	-32*	0%
O=C(Nc1ccc(N2CCOCC2)cc1)Nc1ccc(Cl)c(Cl)c1	-15	17	3	-4	-31*	-4%
COc1ccc(N2CCN(C(=O)c3ccc(Cl)c(S(=O)(=O)N4CCCC4)c3)CC2)cc1	53	1	-1	-3	-34*	6%
